Test [1] is described as follows: cAMP Responsive Elements (CRE) small molecule antagonists, cell-based qHTS assay: qHTS cell viability counter screen (AID 2060913). Also: nearly all actives have a fitted effect of over 40% in size. Summed up:
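CRE-bla HEK293T cells (2,000/well, 18 h) given compound plus NKH477 0.25 uM final for 3 h at 37C; viability counter-screen by CellTiter-Glo luminescence in same wells after 30 min.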
(Quantitative high-throughput screening tests each substance at several concentrations.)

Test [2] is described as follows: cAMP Responsive Elements (CRE) small molecule agonists, cell-based qHTS assay: qHTS cell viability counter screen (AID 2060914). Also: nearly all actives have a fitted effect of over 50% in size. Summed up: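 HEK 293T CRE-bla; DMEM + 10% dialyzed FBS, 25 mM HEPES; 18 h pre-incubation; compound 3 h, 37 °C/5% CO2; CellTiter-Glo added after reporter read; luminescence after 30 min RT.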

SMILES strings stand for the structures. Results filed as inconclusive are left out. Values without a mark were called inactive. Active and inactive are the calls of the source. Calls follow the shape of the dose curve; as a rule, active = well fitted cell-killing curve with a large enough effect in the repeat runs; inconclusive = weak or mixed curves, or effect the other way; inactive = flat fitted curve, though single readings scatter.
% is scaled to controls: 0 for no effect and ±100 for the full control effect; potency is read from the fitted curve at half-maximal effect.

For `Clc1cc(Cl)c(-c2c(Cl)c(Cl)cc(Cl)c2Cl)cc1Cl`, the Potency entry in test [1] and in test [2] was “inactive” each time.
As for `C=CC(=O)OCCOc1ccccc1`, the Potency entry in test [1] and in test [2] was “inactive” throughout.
Consider `CO[Si](C)(OC)c1ccccc1`, for which the Potency entry in test [1] and in test [2] was “inactive” each time.
Take `Cc1ccnc2ccccc12`: the Potency result in test [1] and in test [2] was “inactive” each time.
As to `Nc1ccn([C@H]2CS[C@@H](CO)O2)c(=O)n1`, the Potency result in test [1] and in test [2] was “inactive” in each case.
Turning to `COC(C)(C)OC`, the Potency result in test [1] and in test [2] was “inactive” in each case.
In the case of `COC(=O)C1CC(=O)C(C(=O)OC)CC1=O` (stereo not given), the viability change, negative = cytotoxic in test [1] is 18.8% [at 8.39 µM]. Also, in test [2], the activity change, negative = cytotoxicity was -4.18% [at 8.39 µM].
On to `Nc1nc(Cl)cc(Cl)n1`, for which the Potency result in test [1] and in test [2] was “inactive” in each case.
For the compound `Cc1c(C)c2c(c(C)c1OC(=O)CCC(=O)OCCO)CC[C@@](C)(CCC[C@H](C)CCC[C@H](C)CCCC(C)C)O2`, the Potency entry in test [1] was “inactive”. Besides, the Potency in test [2] is 26.6 µM (active).
As to `CN(C)c1ccncc1`, the Potency entry in test [1] and in test [2] was “inactive” throughout.
Regarding `Cc1c(-c2ccccc2)oc2c(C(=O)OCCN3CCCCC3)cccc2c1=O`, the Potency entry in test [1] and in test [2] was “inactive” in each case.
For the compound `Cc1cccc(Nc2ccncc2S(=O)(=O)NC(=O)NC(C)C)c1`, the Potency entry in test [1] and in test [2] was “inactive” each time.
On to `C[N+]1(C)[C@@H]2CC(OC(=O)[C@H](CO)c3ccccc3)C[C@H]1[C@@H]1O[C@@H]12` (stereo not given in full), for which the Potency entry in test [1] and in test [2] was “inactive” each time.
As for `NC(=O)c1ccncc1`, the Potency entry in test [1] and in test [2] was “inactive” throughout.
As to `O=C(O)c1ccccc1-n1cc(C(=O)O)c(=O)c2cc(Nc3c(F)cc(F)cc3Cl)c(Cl)cc21`, the Potency entry in test [1] and in test [2] was “inactive” throughout.
For the compound `CCCCCCCCCCCCCCCCCC[N+](C)(C)Cc1ccccc1`, the results for the Potency in test [1] and in test [2] were 61.7 µM (active) and 55 µM (active), respectively.
On the same counts, the results for `CC[Si](OC(C)=O)(OC(C)=O)OC(C)=O` are “inactive” and “inactive”.
On to `O=C1C(CCS(=O)c2ccccc2)C(=O)N(c2ccccc2)N1c1ccccc1` (stereo not given), for which the Potency result in test [1] and in test [2] was “inactive” in each case.
As to `CCCCCCCC/C=C\CCCCCCCC(=O)O`, the Potency entry in test [1] and in test [2] was “inactive” throughout.
Consider `CCC(C)(O)CCC=C(C)C` (stereo not given), for which the Potency result in test [1] and in test [2] was “inactive” in each case.
Consider `CCCCN(CCCC)CC(O)c1cc(Cl)cc2c1-c1ccc(Cl)cc1/C2=C/c1ccc(Cl)cc1` (stereo not given), for which the Potency entry in test [1] and in test [2] was “inactive” each time.
For the compound `CO[C@@]1(NC(=O)CSC[C@@H](N)C(=O)O)C(=O)N2C(C(=O)O)=C(CSc3nnnn3C)CS[C@@H]21`, the Potency result in test [1] and in test [2] was “inactive” in each case.
On to `Cc1ccc2c(c1[N+](=O)[O-])C(=O)c1ccccc1C2=O`, for which the Potency entry in test [1] and in test [2] was “inactive” throughout.
Regarding `NC[C@H]1O[C@H](O[C@H]2[C@H](O[C@@H]3O[C@H](CO)[C@@H](O)[C@H]3O)C(O)[C@H](N)C[C@@H]2N)[C@H](N)[C@@H](O)[C@@H]1O` (stereo not given in full), in test [1], the viability change, negative = cytotoxic was 2.15% [at 8.39 µM]. The activity change, negative = cytotoxicity in test [2] is 13.8% [at 8.39 µM].
`CC(C)CNCC(C)C`: the Potency entry in test [1] and in test [2] was “inactive” each time.
Consider `CCC(C)(Oc1ccc(C2(c3ccc(OC(C)(CC)C(=O)O)cc3)CCCCC2)cc1)C(=O)O` (stereo not given), for which the Potency entry in test [1] and in test [2] was “inactive” in each case.
With `CC(C)n1nc(-c2cc3cc(O)ccc3[nH]2)c2c(N)ncnc21`, the Potency entry in test [1] and in test [2] was “inactive” each time.
In the case of `Cc1cccc2c1ccc1ccccc12`, the Potency result in test [1] and in test [2] was “inactive” each time.
`CCC1NC(=O)c2cc(S(N)(=O)=O)c(Cl)cc2N1` (stereo not given): the Potency entry in test [1] and in test [2] was “inactive” in each case.
With `C[C@@H]1C[C@H]2[C@@H]3CCC4=CC(=O)C=C[C@]4(C)[C@@]3(F)[C@@H](O)C[C@]2(C)[C@@]1(O)C(=O)CO`, the Potency entry in test [1] and in test [2] was “inactive” each time.
Turning to `CCCc1ccc(N)cc1`, the Potency result in test [1] and in test [2] was “inactive” each time.
Regarding `Oc1c(Br)cc(Br)c2cccnc12`, the Potency entry in test [1] and in test [2] was “inactive” throughout.
Regarding `OC1CCCC1`, the Potency entry in test [1] and in test [2] was “inactive” each time.
Regarding `O=C(OCc1ccccc1)c1ccc(O)cc1`, the Potency entry in test [1] and in test [2] was “inactive” throughout.
As to `CC(C)CCOC(=O)CC(C)C`, the Potency entry in test [1] and in test [2] was “inactive” each time.
With `CC(=O)S[C@H](C(=O)N[C@H]1Cc2ccccc2[C@H]2CCC[C@@H](C(=O)O)N2C1=O)C(C)C`, the Potency result in test [1] and in test [2] was “inactive” in each case.
For the compound `N[C@@H](CCC(=O)Nc1ccc([N+](=O)[O-])cc1)C(=O)O`, the Potency entry in test [1] and in test [2] was “inactive” in each case.
With `OCc1c2ccccc2cc2ccccc12`, the Potency entry in test [1] and in test [2] was “inactive” in each case.
With `CS(=O)(=O)c1ccc([C@@H](C[C@H]2CCC(=O)C2)C(=O)Nc2cnccn2)cc1Cl`, the Potency result in test [1] and in test [2] was “inactive” each time.
With `NNc1nc(-c2ccccc2)cs1`, the Potency result in test [1] and in test [2] was “inactive” throughout.
Consider `CNc1ccccc1`, for which the Potency result in test [1] and in test [2] was “inactive” throughout.
Regarding `O=C1CCC(=O)N1Cl`, the Potency entry in test [1] and in test [2] was “inactive” each time.
For the compound `Cc1ccc(O)c(O)c1`, the Potency entry in test [1] and in test [2] was “inactive” throughout.
In the case of `COc1ccc(OC)c(OC)c1`, the Potency result in test [1] and in test [2] was “inactive” in each case.
As to `c1cc(-c2ccncc2)ccn1`, the Potency result in test [1] and in test [2] was “inactive” throughout.
As to `CC(=O)c1ccccc1`, the Potency entry in test [1] and in test [2] was “inactive” throughout.
Turning to `CCCOc1ccc2nc(NC(=O)OC)[nH]c2c1`, the Potency result in test [1] and in test [2] was “inactive” in each case.
As to `c1ccc(CCNc2nc(-c3ccccc3)cs2)cc1`, the Potency entry in test [1] and in test [2] was “inactive” each time.
Regarding `CN(C)CCCN1c2ccccc2Sc2ccc(Cl)cc21`, the Potency result in test [1] and in test [2] was “inactive” throughout.
As to `CCOc1ccc(N=Nc2ccc(/C=C/c3ccc(N=Nc4ccc(OCC)cc4)cc3S(=O)(=O)O)c(S(=O)(=O)O)c2)cc1`, the Potency result in test [1] and in test [2] was “inactive” in each case.

Values taken from PubChem BioAssay (Tox21).
